DUSP3 inh: VHR1 phosphatase inhibitors, primary screen, biochemical, absorbance, uHTS; Dual specificity protein phosphatase 3 (Homo sapiens), P51452; recombinant VHR phosphatase, pNPP absorbance; inhibition, % at 13.3 µM; 290,000 compounds, 0.52% hits; in the data active means inhibition above about 50%
Target sequence (P51452 whole entry, looked up): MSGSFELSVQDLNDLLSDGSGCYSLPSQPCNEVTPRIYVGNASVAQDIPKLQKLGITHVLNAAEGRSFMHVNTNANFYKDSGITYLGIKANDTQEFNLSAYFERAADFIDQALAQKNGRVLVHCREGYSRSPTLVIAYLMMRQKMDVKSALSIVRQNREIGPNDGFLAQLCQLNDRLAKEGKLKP
CCHFV vOTU inh: CCHFV vOTU protease inhibitors, primary screen, biochemical, Pep-AMC substrate, fluorescence | Crimean-Congo hemorrhagic fever virus L polyprotein viral ovarian tumor (vOTU) protease … | inhibition, % at 11.5 µM | 370,000 compounds, 0.55% hits | AID 651958, 2012; in the data active means inhibition above about 30%; further: 0% = vehicle wells with enzyme and 100% = no enzyme wells
RN4220 kill: growth inhibition of S. aureus RN4220, primary screen, OD600. 16 h. 330,000 compounds, 0.33% hits. inhibition, % (no concentration beside the values); in the data active means inhibition above about 85%;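 further: plate controls were untreated cells for no effect and reference antibiotic for full effect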
PriA SSB inh: inhibitors of Klebsiella pneumoniae PriA binding to SSB C-terminal tail, primary screen, biochemical, AlphaScreen. inhibition, % at 33 µM. PriA–SSB C-terminal tail interaction (Klebsiella pneumoniae). AID 1272365, 2023. 430,000 compounds, 0.6% hits. AlphaScreen SSBct-PriA binding, biotinylated peptide; in the data active means inhibition mostly above about 37%, no sharp cut-off; inactive means mostly below about 20%;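 further: plate controls were negative control peptide for no effect and reference peptide for full effect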
ugtP null kill: growth inhibition of ugtP-null S. aureus, primary screen, RN4220 ugtP deletion, OD600. AID 1259309, 2017. 16 h. 330,000 compounds, 0.54% hits. growth inhibition, % (concentration not given with the values); in the data active means growth inhibition above about 68%;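 further: plate controls were untreated wells for no effect and antibiotic for full effect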
The depositor's hits bear a star; . = not tested or not shown; + = active, no number. An excerpt weighted towards active compounds, which were near 1.5% of everything screened.

SMILES | DUSP3 inh | CCHFV vOTU inh | RN4220 kill | PriA SSB inh | ugtP null kill
COc1cc(OC)cc(C(=O)Nc2cnc(N(C)C)nc2)c1 | . | . | . | -15.0 | .
c1cc2c3c(cccc3c1)NC1(CCCC1)N2 | . | 28.4 | 3.9 | 18.4 | -5.9
C/C(=N\NC(=O)c1cccnc1)c1ccccc1 | 58.7* | -3.1 | . | . | .
CC(=O)c1cccc(NC(=O)c2ccc([N+](=O)[O-])o2)c1 | . | 0.4 | 43.2 | -3.3 | 91.0*
C/C(CC(=O)Nc1cc(C)ccn1)=N\NC(=O)c1cccc(F)c1 | 52.0* | 10.3 | . | . | .
Cc1ccc(CNC(=O)Cn2nc(C3CCN(S(C)(=O)=O)CC3)n(C)c2=O)cc1 | . | . | . | -16.0 | .
COc1ccccc1NC(=S)NC(=O)/C=C/c1cccs1 | -0.5 | 7.3 | 90.4 | 6.0 | +
CC(=O)N(C)Cc1nc2ccccc2n1Cc1ccccc1C | . | . | . | -21.0 | .
CN(C)S(=O)(=O)c1cccc(NC(=O)CNCc2ccccn2)c1 | -6.8 | 4.0 | -1.3 | 49.6* | 4.7
COc1ccc(NC(=S)c2ccc3ccccc3n2)cc1 | 24.1 | . | . | 44.3* | .
CCN(CC)CCCN1C(=O)C(=O)C(=C(O)c2ccc(OC)cc2)C1c1ccco1 (centres undefined) | . | . | . | 0.5 | .
Cc1nn(-c2ccccc2)c(N)c1N=Nc1ccccc1 | -8.5 | 20.1 | 7.1 | 58.3 | -21.6
Cn1c(=O)oc2cc(S(=O)(=O)N3CCC(C(=O)N4CCN(c5ccccc5)CC4)CC3)ccc21 | 34.0 | 1.7 | 1.3 | -5.5 | 8.0
O=C(Cc1c(C(=O)O)[nH]c2ccc(Cl)cc12)Nc1ccc2c(c1)OCCO2 | 51.7* | 11.6 | 2.0 | -8.4 | 7.7
O=C(CC1SC(=O)N(Cc2ccccc2)C1=O)Nc1nccs1 (centres undefined) | 52.9* | 16.0 | . | -17.9 | .
CCC1(C)Cc2c(C#N)c(N)sc(=S)c2CO1 (centres undefined) | -7.1 | 12.8 | 0.7 | -3.8 | 5.7
Cc1nn(-c2ccccc2)c2c1C(c1ccc(O)c(O)c1)N1C(=N2)C(Nc2ccccc2)=Nc2ccccc21 (centres undefined) | 16.4 | 7.1 | 11.8 | -9.9 | 55.4
Cc1ccc(-c2nc(N)sc2C)cc1 | 2.8 | -6.5 | 3.4 | 5.4 | 10.9
CCN1C(=Cc2ccc3ccc(C)cc3[n+]2CC)Sc2ccccc21 | . | . | . | 11.5 | .
CCCN1CCCc2cc(CCNC(=O)COc3ccc(OC)cc3)ccc21 | . | . | . | 74.0* | .
COc1ccc2sc(-c3ccccc3OC)c(-c3ccc(OCCN(C)C)cc3)c2c1 | . | 3.5 | 1.9 | 18.4 | 88.0*
CCOc1cccc(C2C(=C(O)c3ccc4c(c3)CC(C)O4)C(=O)C(=O)N2CCCn2ccnc2)c1 (centres undefined) | . | . | . | -8.8 | .
O=C(CNC(=O)C1COc2ccccc2O1)NN=Cc1ccccc1Cl (centres undefined) | . | . | . | -3.7 | .
Oc1cccc2c(-c3nn[nH]n3)ccnc12 | . | 5.0 | 2.7 | 54.0* | 0.5
Nc1c(C(=O)Nc2ccc(S(=O)(=O)N3CCCC3)cc2)sc2nc3cc4c(cc3cc12)CCC4 | 51.3* | -5.2 | 5.3 | 1.4 | -0.7
SMILES | DUSP3 inh | CCHFV vOTU inh | RN4220 kill | PriA SSB inh | ugtP null kill
Nc1ccc2nc(-c3cccnc3)[nH]c2c1 | -1.6 | 11.0 | 2.4 | 5.0 | 9.1
Cc1ccc(S(=O)(=O)CCc2nnc(NC(=O)c3cnccn3)s2)cc1 | -13.3 | 0.9 | -2.5 | 4.6 | 8.4
COc1cc(/C=C/C(=O)Nc2ccc(OC)c(S(=O)(=O)N3CCOCC3)c2)ccc1OC(F)F | . | 13.5 | -12.0 | 0.7 | 86.6*
O=C(c1ccc(F)cc1Cl)N1CCC(Cn2cccn2)CC1 | . | . | . | 37.0* | .
Cc1cccc(S(=O)(=O)NCCC(=O)N2CC(S(=O)(=O)Cc3ccco3)C2)c1 | . | . | . | 3.0 | .
Cc1ccc(NC(=O)C2C3CCCCC32)cc1[N+](=O)[O-] (centres undefined) | 16.5 | 2.0 | 5.1 | 40.6* | 7.3
c1ccc(CNCCN2CCNCC2)nc1 | 24.4 | -3.5 | 2.0 | 38.4* | 1.6
Cn1cc(C(=O)N2CCOCC2)cc(NC(=O)c2ccccc2C(F)(F)F)c1=O | . | . | . | -4.0 | .
CC1(C)C2CCC(C2)C1(C)NC(=O)CNCc1cccs1 (centres undefined) | 51.3* | 0.0 | . | -11.2 | .
